Measurements: PubChem BioAssay (NCATS)
Records with an inconclusive call do not appear. Activity calls are given as the source filed them. Calls follow the shape of the dose curve; as a rule, active = well fitted inhibition curve with a large enough effect; inconclusive = small, poorly fitted or top-dose-only effect; inactive = flat fitted curve, though single readings scatter.

Key:
[1] = qHTS profiling for inhibitors of Plasmodium falciparum proliferation (AID 504749); also: nearly all actives have a fitted effect of over 60% in size;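 as to activity, negative = inhibition: 0% = DMSO vehicle and full inhibition = artemisinin control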; conditions: P. falciparum in erythrocytes, SYBR Green DNA, 72 h
In short: (§1)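 Quantitative HTS: compounds pinned into medium, infected erythrocytes added (0.3% parasitemia, 2.5% hematocrit), 72 h culture at 37 C under 5% CO2. Saponin/Triton lysis with SYBR Green I, overnight RT, then fluorescence read.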

3D7 = assay: as above; conditions: P. falciparum in erythrocytes, SYBR Green DNA, 72 h; series mostly up to 28.7 µM
In short: as §1

7G8 = assay: as above; conditions: P. falciparum in erythrocytes, SYBR Green DNA, 72 h; series mostly up to 28.7 µM
In short: as §1

AA1029 = assay: as above; conditions: P. falciparum in erythrocytes, SYBR Green DNA, 72 h; series mostly up to 28.7 µM
In short: as §1

AS120 = assay: as above; conditions: P. falciparum in erythrocytes, SYBR Green DNA, 72 h; series mostly up to 28.7 µM
In short: as §1

ATS189 = assay: as above; conditions: P. falciparum in erythrocytes, SYBR Green DNA, 72 h; series mostly up to 28.7 µM
In short: as §1

ATS95 = assay: as above; conditions: P. falciparum in erythrocytes, SYBR Green DNA, 72 h; series mostly up to 28.7 µM
In short: as §1

C2A = assay: as above; conditions: P. falciparum in erythrocytes, SYBR Green DNA, 72 h; series mostly up to 28.7 µM
In short: as §1

[2] = at 28.7 µM (top of the series), parasite line A
[3] = at 28.7 µM (top of the series), parasite line B
Potency is read from the fitted curve at half-maximal effect.

O=C1Nc2ccc(Cl)cc2C(c2ccccc2)=NC1O (stereo not drawn)
inactive: activity, negative = inhibition [1, 2] -1.71% | activity, negative = inhibition [1, 3] 3.16% | Potency (3D7) | Potency (7G8) | Potency (AA1029) | Potency (AS120) | Potency (ATS189) | Potency (ATS95) | Potency (C2A)

CN1C(=O)CC(=O)N(c2ccccc2)c2cc(Cl)ccc21
inactive: activity, negative = inhibition [1, 2] 1.1% | activity, negative = inhibition [1, 3] -1.48% | Potency (3D7) | Potency (7G8) | Potency (AA1029) | Potency (AS120) | Potency (ATS189) | Potency (ATS95) | Potency (C2A)

CCCCCCCCCC(=O)O[C@H]1CC[C@H]2[C@@H]3CCC4=CC(=O)CC[C@@H]4[C@H]3CC[C@]12C
inactive: activity, negative = inhibition [1, 2] 6.57% | activity, negative = inhibition [1, 3] 11.7% | Potency (3D7) | Potency (7G8) | Potency (AA1029) | Potency (AS120) | Potency (ATS189) | Potency (ATS95) | Potency (C2A)

C[C@]12CCC(=O)C=C1CC[C@@H]1[C@@H]2CC[C@]2(C)C(=O)CC[C@@H]12
inactive: activity, negative = inhibition [1, 2] -9.45% | activity, negative = inhibition [1, 3] 3.53% | Potency (3D7) | Potency (7G8) | Potency (AA1029) | Potency (AS120) | Potency (ATS189) | Potency (ATS95) | Potency (C2A)

COC1CC(=C(c2cccs2)c2cccs2)C[N+](C)(C)C1 (stereo not drawn)
active: Potency ([1]; parasite line A) 3.98 µM | Potency ([1]; parasite line B) 4.47 µM | Potency (3D7) 11.2 µM | Potency (7G8) 10 µM | Potency (AA1029) 12.6 µM | Potency (AS120) 15.8 µM | Potency (ATS189) 8.91 µM

COc1c2c(cc3c1OCO3)CCN(C)C2
inactive: activity, negative = inhibition ([1]; at 12.8 µM (top of the series), parasite line A) 4.79% | activity, negative = inhibition ([1]; at 12.8 µM (top of the series), parasite line B) 6.97% | Potency (3D7) | Potency (7G8) | Potency (AA1029) | Potency (AS120) | Potency (ATS189) | Potency (ATS95) | Potency (C2A)

COP(=S)(OC)SCN1C(=O)c2ccccc2C1=O
inactive: activity, negative = inhibition [1, 2] 6.4% | activity, negative = inhibition [1, 3] 1.71% | Potency (3D7) | Potency (7G8) | Potency (AA1029) | Potency (AS120) | Potency (ATS189) | Potency (ATS95) | Potency (C2A)

CCCC(C)(COC(N)=O)COC(N)=O
inactive: activity, negative = inhibition [1, 2] 5.3% | activity, negative = inhibition [1, 3] 9.68% | Potency (3D7) | Potency (7G8) | Potency (AA1029) | Potency (AS120) | Potency (ATS189) | Potency (ATS95) | Potency (C2A)

Nc1nc(N)nc(NC2CC2)n1
inactive: activity, negative = inhibition [1, 2] -13.5% | activity, negative = inhibition [1, 3] 1.17% | Potency (3D7) | Potency (7G8) | Potency (AA1029) | Potency (AS120) | Potency (ATS189) | Potency (ATS95) | Potency (C2A)

COP(=S)(OC)Oc1ccc(SC)c(C)c1
inactive: activity, negative = inhibition [1, 2] 8.16% | activity, negative = inhibition [1, 3] 12.2% | Potency (3D7) | Potency (7G8) | Potency (AA1029) | Potency (AS120) | Potency (ATS189) | Potency (ATS95) | Potency (C2A)

Clc1ccc2c(c1)C(c1ccccc1)=NCc1nncn1-2
inactive: activity, negative = inhibition [1, 2] -1.68% | activity, negative = inhibition [1, 3] 10.3% | Potency (3D7) | Potency (7G8) | Potency (AA1029) | Potency (AS120) | Potency (ATS189) | Potency (ATS95) | Potency (C2A)

NNc1ccccc1
inactive: activity, negative = inhibition [1, 2] 7.49% | Potency (3D7) | Potency (7G8) | Potency (AA1029) | Potency (AS120) | Potency (ATS189) | Potency (ATS95) | Potency (C2A)

CN1C(=O)NC(=O)C(C)(C2=CCCCC2)C1=O (stereo not drawn)
inactive: activity, negative = inhibition [1, 3] 7.06% | Potency (3D7) | Potency (7G8) | Potency (AA1029) | Potency (AS120) | Potency (ATS189) | Potency (ATS95) | Potency (C2A)

Nc1ccc([As](=O)(O)O)cc1
inactive: activity, negative = inhibition [1, 2] -20% | activity, negative = inhibition [1, 3] -5.31% | Potency (3D7) | Potency (AA1029) | Potency (AS120) | Potency (ATS189) | Potency (ATS95) | Potency (C2A)

CCOP(=S)(OCC)Oc1ccc2c(C)c(Cl)c(=O)oc2c1
inactive: activity, negative = inhibition [1, 3] -25.9% | Potency (C2A)

COC(=O)C(c1ccccc1)C1CCCCN1 (stereo not drawn)
inactive: activity, negative = inhibition [1, 2] 10.8% | activity, negative = inhibition [1, 3] 13.8% | Potency (3D7) | Potency (AA1029) | Potency (AS120) | Potency (ATS189) | Potency (ATS95) | Potency (C2A)

CC(C)(C)NCC(O)c1ccccc1Cl (stereo not drawn)
active: Potency (7G8) 11.2 µM
inactive: activity, negative = inhibition [1, 2] -1.78% | Potency (3D7) | Potency (C2A)

COc1ccc2c(c1)C13CCCC[C@@H]1C(C2)N(C)CC3 (stereo partly drawn)
inactive: activity, negative = inhibition [1, 2] 4.6% | activity, negative = inhibition [1, 3] -5.63% | Potency (3D7) | Potency (AS120) | Potency (ATS189) | Potency (C2A)
active: Potency (7G8) 4.47 µM

O=C1c2ccccc2C(=O)C1C(=O)C(c1ccccc1)c1ccccc1
inactive: activity, negative = inhibition [1, 2] 4.21% | activity, negative = inhibition [1, 3] -28% | Potency (AA1029) | Potency (ATS189) | Potency (ATS95) | Potency (C2A)
